# Inconclusive results are not listed. Calls of active or inactive are those of the source. Calls follow the shape of the full dose curve.
# Experiment: qHTS Assay for Lipid Storage Modulators (AID 1519); as to activity change, negative = inhibition: % is scaled to controls: 0 for no effect and ±100 for the full control effect
# Settings: Drosophila S3 cells, BODIPY lipid droplet/cell ratio, laser cytometry; at 57.5 µM (top of the series); cells loaded with oleic acid
# Method in brief: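 Cells seeded at 5,000 per well were treated with compounds over a concentration series and loaded with oleic acid (400 uM, as added). Lipid droplet fluorescence (488 nm excitation, 500-530 nm channel) was read by laser-scanning cytometry and normalized to 20 uM Triacsin C.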
row,Compound,"activity change, negative = inhibition"
1,c1cnc(N2CCC3(CCNCC3)CC2)nc1,5.39% (inactive)
2,c1ccc(N2CCC3(CCNCC3)CC2)nc1,6.81% (inactive)
3,c1ccc(N2CCCC3(CCNCC3)C2)nc1,3.94% (inactive)
4,c1cc(N2CCCC3(CCNCC3)C2)ccn1,4.41% (inactive)
5,c1ccc(N2CCCC3(CCNCC3)C2)cc1,4.45% (inactive)
6,c1cc(CN2CCCC3(CCNCC3)C2)ccn1,4.72% (inactive)
7,CC(=O)C1=C(O)C2C3c4c[nH]c5cccc(c45)CC3C(C)(C)N2C1=O (stereo unspecified),8.13% (inactive)
8,c1ccc(N2CC[C@@]3(CCCNC3)C2)cc1,5.37% (inactive)

# Same assay, conditions: Drosophila S3 cells, BODIPY lipid droplet/cell ratio, laser cytometry; measured here: cell count channel max response; cells loaded with oleic acid
row,Compound,max response [%]
1,c1cnc(N2CCC3(CCNCC3)CC2)nc1,13.8
2,c1ccc(N2CCC3(CCNCC3)CC2)nc1,19.9
3,c1ccc(N2CCCC3(CCNCC3)C2)nc1,2.21
4,c1cc(N2CCCC3(CCNCC3)C2)ccn1,13.5
5,c1ccc(N2CCCC3(CCNCC3)C2)cc1,4.47
6,c1cc(CN2CCCC3(CCNCC3)C2)ccn1,11
7,CC(=O)C1=C(O)C2C3c4c[nH]c5cccc(c45)CC3C(C)(C)N2C1=O (stereo unspecified),15.9
8,c1ccc(N2CC[C@@]3(CCCNC3)C2)cc1,5.01
